Here are results for 29 molecules from PubChem BioAssay (NCATS).

The target of assay [1] is Guanine nucleotide-binding protein G(i) subunit alpha-1 (Homo sapiens) (UniProt P63096). The experiment in a line: qHTS Assay for Inhibitors of RGS12 GoLoco Motif Activity (Green Fluorophore) (AID 879).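 Also: negative values mean loss of peptide binding seen as reduced polarization.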 Put shortly: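 A drop in FITC polarization marked displacement of the FITC-tagged RGS12 GoLoco peptide (10 nM) from Gαi1 (50 nM). Compounds were incubated 10 min at room temperature in Tris pH 7.5 buffer containing 150 mM NaCl, 0.1 mM GDP and 0.05% NP40; unlabeled peptide titration served as control.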
Sequence of Guanine nucleotide-binding protein G(i) subunit alpha-1 (Homo sapiens) (P63096 whole entry, looked up): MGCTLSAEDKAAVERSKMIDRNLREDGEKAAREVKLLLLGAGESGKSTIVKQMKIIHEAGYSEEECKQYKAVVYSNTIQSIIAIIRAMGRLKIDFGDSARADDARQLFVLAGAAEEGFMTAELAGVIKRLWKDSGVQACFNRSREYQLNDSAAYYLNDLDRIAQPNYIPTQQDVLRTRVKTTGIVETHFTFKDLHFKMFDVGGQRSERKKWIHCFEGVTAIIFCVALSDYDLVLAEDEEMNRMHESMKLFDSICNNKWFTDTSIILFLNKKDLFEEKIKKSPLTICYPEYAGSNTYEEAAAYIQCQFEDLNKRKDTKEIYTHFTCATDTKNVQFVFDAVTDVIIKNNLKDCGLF
For orientation: Quantitative high-throughput screening tests each substance at several concentrations.

Assay [2] addresses Cytochrome P450 2C9 (Homo sapiens) (UniProt P11712). The experiment in a line: qHTS Assay for Inhibitors and Substrates of Cytochrome P450 2C9 (AID 883). Also: nearly all actives have a fitted effect of over 60% in size. Also: potency is read from the fitted curve at half-maximal effect. Put shortly:
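Human CYP2C9 (10nM) hydroxylated Luciferin-H (100uM, at its KM) to luciferin in 25mM KPO4. Compound was preincubated 10 min at 37C, then NADPH regeneration started a 60 min reaction at 37C. Luminescence was read after detection reagent, normalized to 57uM sulphaphenazole.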

The nature of assay [3]: qHTS Assay for Identification of Small Molecule Agonists for Thrombopoietin (TPO) Signaling Pathway (AID 917). Also: potency is read from the fitted curve at half-maximal effect. Put shortly:
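Cell-based luciferase reporter screen. Mouse Ba/F3 line stably expressing human TPO receptor; IL-3 removed overnight before plating. Co-treatment with compound and EC50 TPO (26 pM), 24 hrs at 37 C, then luminescence.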

The target in assay [4] is Muscarinic acetylcholine receptor M1 (Rattus norvegicus) (UniProt P08482). The experiment in a line: qHTS Assay for Antagonists of Acetylcholine Muscarinic M1 Receptor: Measurement of IP-One Response (AID 944). Also: nearly all actives have a fitted effect of over 75% in size. Also: potency is read from the fitted curve at half-maximal effect. Put shortly: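 Antagonist mode with rat M1 receptor transfected into CHO cells. Compound is added first for 10 min, carbachol at its EC80 follows for 30 min, and lysis reagents then allow TR-FRET detection of accumulated IP1.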
Sequence of Muscarinic acetylcholine receptor M1 (Rattus norvegicus) (P08482 whole entry, looked up): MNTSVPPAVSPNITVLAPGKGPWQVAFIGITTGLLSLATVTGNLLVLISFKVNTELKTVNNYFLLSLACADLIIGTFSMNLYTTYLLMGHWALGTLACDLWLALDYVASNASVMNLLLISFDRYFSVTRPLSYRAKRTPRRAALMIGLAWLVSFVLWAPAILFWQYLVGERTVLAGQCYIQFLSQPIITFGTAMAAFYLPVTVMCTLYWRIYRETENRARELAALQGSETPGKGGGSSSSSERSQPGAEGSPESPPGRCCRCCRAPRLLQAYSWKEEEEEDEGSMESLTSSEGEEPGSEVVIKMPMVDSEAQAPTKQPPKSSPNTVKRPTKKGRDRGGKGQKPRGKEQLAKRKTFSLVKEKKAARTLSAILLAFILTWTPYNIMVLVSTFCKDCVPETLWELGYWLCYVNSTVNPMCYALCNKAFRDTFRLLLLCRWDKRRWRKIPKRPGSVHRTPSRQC

Assay [5] has as its target DNA repair nuclease/redox regulator APEX1 (Homo sapiens) (UniProt P27695). Nature of the assay: qHTS Validation Assay for Inhibitors of the Human Apurinic/apyrimidinic Endonuclease 1 (APE1) (AID 1705;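 also: TAMRA fluorescence gain over two minutes as APE1 cuts a quenched THF abasic duplex; series mostly up to about 57 µM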). The method, boiled down:
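qHTS, 1536-well. APE1 + cpd 15 min RT → 50 nM TAMRA/BHQ-2 THF-abasic dsDNA substrate → kinetic fluorescence, 3 reads/60 s; delta(read3−read1) = reaction progress. No-enzyme buffer = negative control.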

The nature of assay [6]: Counterscreen for APE1 Inhibitors: Fluorescent Dye Displacement Validation Assay (AID 1707). Put shortly: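 Reaction mixture of 250 nM Thiazole Orange and 50 nM double-stranded abasic-site DNA was dispensed, compounds were pin-transferred, and fluorescence was read at endpoint (480 nm ex, 540 nm em). Reduced fluorescence indicated dye displacement by DNA binding.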
A general note: Counterscreens check selectivity or assay interference.

Assay [7] is described as follows: qHTS for differential inhibitors of proliferation of Plasmodium falciparum line W2 (AID 1883).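 Also: potency is read from the fitted curve at half-maximal effect; parasites grown with compound for 72 h before lysis and staining.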 Particulars: Potency: Plasmodium falciparum W2 proliferation inhibition.
The target in assay [8] is Cytochrome P450 2D6 (Homo sapiens) (UniProt P10635). Nature of the assay: Cytochrome P450 family 2 subfamily D member 6 (CYP2D6) small molecule antagonists: luciferase biochemical (cell-free) qHTS assay (AID 1645840; active = well fitted curve in the direction sought with a large enough effect in the repeat runs; an effect the other way counts as inactive or inconclusive; also: series mostly up to about 57 µM; nearly all actives have a fitted effect of over 55% in size). Put shortly: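 P450-Glo CYP2D6 system: proluciferin substrate converted by enzyme to luciferin, read by luminescence proportional to activity. Enzyme-substrate mix with compound 10 min at room temperature, then NADPH regeneration 1 h before detection reagent.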
Sequence of Cytochrome P450 2D6 (Homo sapiens) (P10635 whole entry, looked up): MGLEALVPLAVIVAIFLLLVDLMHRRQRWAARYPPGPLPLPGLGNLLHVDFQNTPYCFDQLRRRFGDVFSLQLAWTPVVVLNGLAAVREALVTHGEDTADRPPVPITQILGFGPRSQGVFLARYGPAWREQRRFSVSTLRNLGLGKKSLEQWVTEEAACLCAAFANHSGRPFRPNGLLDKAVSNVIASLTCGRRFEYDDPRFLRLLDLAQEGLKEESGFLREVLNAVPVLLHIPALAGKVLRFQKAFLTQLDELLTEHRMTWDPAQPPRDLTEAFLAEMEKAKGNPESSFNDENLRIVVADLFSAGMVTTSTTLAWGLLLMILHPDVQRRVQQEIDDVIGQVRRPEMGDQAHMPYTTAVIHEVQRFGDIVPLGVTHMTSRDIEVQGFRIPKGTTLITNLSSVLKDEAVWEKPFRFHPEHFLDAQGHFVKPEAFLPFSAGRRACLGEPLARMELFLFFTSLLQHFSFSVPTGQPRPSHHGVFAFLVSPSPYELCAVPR

Assay [9] addresses Cytochrome P450 2C9 (Homo sapiens) (UniProt P11712). Nature of the assay: Cytochrome P450 family 2 subfamily C member 9 (CYP2C9) small molecule antagonists: luciferase biochemical (cell-free) qHTS assay (AID 1645842; active = well fitted curve in the direction sought with a large enough effect in the repeat runs; an effect the other way counts as inactive or inconclusive; also: series mostly up to about 57 µM; nearly all actives have a fitted effect of over 55% in size). The method, boiled down: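 P450-Glo CYP2C9 system: proluciferin substrate with enzyme in mix containing 0.4% BSA, 10 min at room temperature, then NADPH regeneration solution added and incubated 1 h at 37C. Detection reagent stopped reaction; luminescence read after 20 min as RLU.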

Assay [10] can be described thus: Primary qHTS for inhibitors of nuclear receptor binding SET domain protein 2 (NSD2) in an isogenic RCH-ACV NSD2 p.E1099K mutant (9B) (AID 1645876). Also: potency is read from the fitted curve at half-maximal effect; nearly all actives have a fitted effect of over 70% in size.
Assay [11] is described as follows: Primary qHTS for inhibitors of nuclear receptor binding SET domain protein 2 (NSD2) in an RCH-ACV wild type WT cells (2C) (AID 1645877). Also: potency is read from the fitted curve at half-maximal effect; nearly all actives have a fitted effect of over 70% in size.
In assay [12] the target is Muscarinic acetylcholine receptor M1 (Rattus norvegicus) (UniProt P08482). Nature of the assay: qHTS Assay for Antagonists of Acetylcholine Muscarinic M1 Receptor: Kinetic Measurement of Intracellular Calcium Response (AID 943). Also: nearly all actives have a fitted effect of over 75% in size. Also: potency is read from the fitted curve at half-maximal effect. Put shortly: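 Antagonism is measured as inhibition of the carbachol-evoked calcium rise in CHO cells transfected with rat M1. Cells are dye-loaded, exposed to compound for 10 min, then stimulated with 100 nM carbachol (EC80).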

Assay [13] concerns the target Glutathione peroxidase 1 (Homo sapiens) (UniProt P07203). Nature of the assay: Primary qHTS Assay for Inhibitors of Recombinant Selenoprotein Glutathione Peroxidase 1 (GPX1) (AID 1845191). Also: nearly all actives have a fitted effect of over 65% in size. The method, boiled down: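 GPX1 10 nM, GR 100 nM, GSH 1 mM, NADPH 0.5 mM, CHP 0.5 mM (final). 30-min cpd preincubation, RT. Ex340/Em450 read t=0, t=15 min.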
Assay [14] addresses Alpha-galactosidase A (Homo sapiens) (UniProt P06280). The experiment in a line: Counterscreen for Glucocerebrosidase Inhibitors: qHTS Assay for Human alpha-Galactosidase at pH 4.5 (AID 992). Put shortly:
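Steps: enzyme (2 nM final), then compound across 0.7 nM to 77 uM, then 80 uM fluorogenic galactopyranoside substrate; incubate 20 min at room temperature; quench at pH 10; measure fluorescence at 365/440 nm.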

A short description of assay [15]: Confirmation and Secondary Assay for Modulators of Hemoglobin Beta Chain Splicing at IVS2 654 locus (AID 910).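 Also: per-well total GFP intensity by laser scanning cytometry after 2-day treatment.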 The method, boiled down: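 HeLa cells stably carrying EGFP interrupted by mutant beta-globin IVS2-654 intron (CMV-driven) were treated with compound for 2 days at 37C; corrected splicing was scored as total peak GFP intensity per well (488 nm excitation, 500-520 nm emission).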

Assay [16] in a line: Confirmation and Secondary Assay for Modulators of Hemoglobin Beta Chain Splicing at IVS2 705 locus (AID 930).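 Also: HeLa cells stably expressing the EGFP-705 splicing reporter; GFP fluorescence per well restored by corrected splicing of the IVS2-705 intron in EGFP; series mostly up to about 46 µM.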 Put shortly:
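First, HeLa EGFP-705 cells are seeded at 500/well in Optimem with 2% FCS and left overnight. Next, compound or DMSO is added for 2 days. Finally wells are laser-scanned and total peak GFP intensity scored.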

Several values for one entry are separate records, joined by “and”; a condition that tells them apart may be missing. Identical values can stand only once. Results filed as inconclusive are left out. More than one record can exist for a structure, and the calls need not agree. Activity calls are given as the source filed them. Unless noted, calls follow the shape of the dose curve; as a rule, active = well fitted curve in the direction sought with a large enough effect; inconclusive = small, poorly fitted or top-dose-only effect, or another doubt; inactive = no such curve, though single readings can be large; an effect the other way counts as inactive or inconclusive.

Sequence of Glutathione peroxidase 1 (Homo sapiens) (P07203 whole entry, looked up): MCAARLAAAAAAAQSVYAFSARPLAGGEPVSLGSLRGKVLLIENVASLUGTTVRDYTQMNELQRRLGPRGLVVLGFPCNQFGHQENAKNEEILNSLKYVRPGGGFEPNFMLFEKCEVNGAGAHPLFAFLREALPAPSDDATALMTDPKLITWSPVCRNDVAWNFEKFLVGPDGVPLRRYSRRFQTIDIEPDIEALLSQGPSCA
Sequence of Alpha-galactosidase A (Homo sapiens) (P06280 whole entry, looked up): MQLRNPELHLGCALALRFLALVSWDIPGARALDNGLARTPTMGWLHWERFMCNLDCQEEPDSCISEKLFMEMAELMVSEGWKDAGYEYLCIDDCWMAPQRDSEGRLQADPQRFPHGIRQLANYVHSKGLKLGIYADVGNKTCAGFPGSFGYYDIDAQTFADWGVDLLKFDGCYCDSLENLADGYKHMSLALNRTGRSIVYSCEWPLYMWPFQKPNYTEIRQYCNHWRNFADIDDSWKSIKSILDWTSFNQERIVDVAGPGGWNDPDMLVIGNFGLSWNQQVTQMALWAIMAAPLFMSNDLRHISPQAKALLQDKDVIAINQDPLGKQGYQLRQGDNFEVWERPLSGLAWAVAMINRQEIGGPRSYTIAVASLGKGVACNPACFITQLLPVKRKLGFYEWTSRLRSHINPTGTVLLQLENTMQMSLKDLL
Sequence of Cytochrome P450 2C9 (Homo sapiens) (P11712 whole entry, looked up): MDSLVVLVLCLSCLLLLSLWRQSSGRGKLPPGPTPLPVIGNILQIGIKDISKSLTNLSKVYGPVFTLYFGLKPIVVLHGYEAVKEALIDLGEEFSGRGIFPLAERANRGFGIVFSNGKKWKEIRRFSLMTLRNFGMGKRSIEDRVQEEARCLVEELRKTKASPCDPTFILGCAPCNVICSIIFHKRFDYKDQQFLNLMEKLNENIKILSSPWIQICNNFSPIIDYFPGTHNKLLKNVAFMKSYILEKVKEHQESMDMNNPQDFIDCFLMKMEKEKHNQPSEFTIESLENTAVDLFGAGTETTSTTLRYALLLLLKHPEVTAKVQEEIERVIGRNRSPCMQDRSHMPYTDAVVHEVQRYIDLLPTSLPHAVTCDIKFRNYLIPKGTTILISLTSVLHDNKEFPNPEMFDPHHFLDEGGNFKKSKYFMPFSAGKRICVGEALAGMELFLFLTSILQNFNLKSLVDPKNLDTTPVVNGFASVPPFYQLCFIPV
Sequence of DNA repair nuclease/redox regulator APEX1 (Homo sapiens) (P27695 whole entry, looked up): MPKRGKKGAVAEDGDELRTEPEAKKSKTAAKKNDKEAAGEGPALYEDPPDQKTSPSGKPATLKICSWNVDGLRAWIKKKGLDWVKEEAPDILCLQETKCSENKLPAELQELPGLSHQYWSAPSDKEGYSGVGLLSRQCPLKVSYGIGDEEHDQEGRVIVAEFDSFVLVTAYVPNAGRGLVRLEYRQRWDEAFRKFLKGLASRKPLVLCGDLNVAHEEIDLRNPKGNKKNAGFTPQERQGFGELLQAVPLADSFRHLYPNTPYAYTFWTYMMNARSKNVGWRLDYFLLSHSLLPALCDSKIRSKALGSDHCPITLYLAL

As for `COc1ccc2c(c1)c(CC(=O)N1CCOCC1)c(C)n2C(=O)c1ccc(Cl)cc1`, in assay [1], the molecule was called inactive. Further, the Potency in [2] was 39.8 µM (active); in assay [7] it was 12.6 µM (active). The Potency entry in assay [3], in assay [4], in assay [5] and in assay [6] was “inactive” in each case.
For `C=C1C(=O)O[C@@H]2[C@H]3O[C@]3(C)CC/C=C(\C)CC[C@@H]12`, the Potency entry in assay [8] and in [9] was “inactive” throughout. Moreover, the figures for the Potency in [10] and in assay [11] were 3.72 µM (active) and 2.09 µM (active), respectively.
With `NCCNS(=O)(=O)c1cccc2cnccc12`, the Potency entry in assay [12], in assay [4], in assay [5] and in assay [6] was “inactive” each time. The Potency in assay [7] is 11.2 µM (active).
Turning to `Cc1ccc(NC2=CC(=O)c3sc(C)nc3C2=O)cc1`, in [13], the Potency result is “inactive”.
Turning to `O=C(NCCNC[C@@H](O)COc1ccc(O)cc1)N1CCOCC1`, the outcome in assay [1] and in [14] was inactive. For the same molecule, the Potency result in assay [3] and in assay [4] was “inactive” throughout.
In the case of `C=CCN1CCc2cc(O)c(O)cc2[C@H](c2ccccc2)C1`, the molecule was called inactive in assay [1]. Besides, in assay [4], the Potency entry was “inactive”.
`CC#CCOC(=O)c1c(C)nc2sc3c(c2c1N)CC[C@@H](O)C3`: the result in assay [1] and in [14] was inactive. The Potency result in [2] and in assay [3] was “inactive” in each case. Moreover, the Potency in [12] was 5.01 µM (active).
`COc1cc([C@@H]2c3cc4c(cc3C(O[C@@H]3O[C@@H]5CO[C@@H](c6cccs6)OC5[C@H](O)[C@H]3O)C3COC(=O)[C@@H]32)OCO4)cc(OC)c1O` (stereo partly specified): the Potency result in assay [13] was “inactive”.
Consider `N[C@H](Cc1ccccc1)C(=O)O`, for which the Potency result in [13] is “inactive”.
`C[C@@H]1CCN=C(N)S1`: the Potency result in [3] and in assay [4] was “inactive” each time. Further, the result in [14] was inactive.
`N[C@H](Cc1ccc(Cl)cc1)C(=O)O`: the outcome in [1], in assay [15], in [16] and in assay [14] was inactive. The Potency entry in assay [2] and in [12] was “inactive” each time.
For the molecule `CCCCCCCCCCCCCCCC(=O)N[C@H](CN1CCOCC1)[C@H](O)c1ccccc1`, the Potency result in assay [13] is “inactive”.
`CCCCN1CCC(CCC(=O)c2cc(Cl)c(N)cc2OC)CC1`: the Potency result in assay [2] was “inactive”.
On to `Fc1ccc(-c2nc3n(c2-c2ccncc2)CCS3)cc1`, for which the Potency result in [13] is “inactive”.
For `CN[C@@H]1[C@H](O)[C@H](O[C@@H]2[C@H](O)[C@@H](O[C@H]3O[C@H]([C@@H](C)NC)CC[C@H]3N)[C@@H](N)C[C@H]2N)OC[C@]1(C)O`, the outcome in [13] is “inactive [at 9.52 µM]”.
Consider `CCCCOc1cc(C[C@@H]2CNC(=O)N2)ccc1OC`, for which the Potency entry in assay [2], in assay [3] and in [4] was “inactive” each time. In addition, the outcome in assay [15], in assay [16] and in assay [14] was inactive.
As to `Cc1cccc([C@@H]2CN(C)CCc3c2cc(O)c(O)c3Cl)c1`, in assay [1], the molecule was classed as inactive. The Potency entry in assay [4] is “inactive”.
With `COC(=O)/C=C\c1cc(O)ccc1O`, the Potency in [2] was 7.94 µM (active).
As to `C[C@@H](CCCCC(=O)Nc1ccc(C(F)(F)F)cc1)NCCc1cnc[nH]1`, the Potency in assay [2] was 7.94 µM (active).
In the case of `O=C(O)[C@H]1CN(CCCP(=O)(O)O)CCN1`, the outcome in [1] was inactive. For the same molecule, the Potency entry in assay [2], in assay [3] and in [12] was “inactive” throughout.
Regarding `Cc1cccc(/C=C\c2ccccc2)n1`, in assay [1], the result was inactive. Moreover, the Potency result is “inactive and 3.98 µM (active)” in [2]; 2 µM (active) in [3]. Also, the Potency result in assay [4] is “inactive”.
Turning to `CS(=O)(=O)c1ccc(-c2cc(Br)sc2-c2ccc(F)cc2)cc1`, the Potency in [2] was 0.794 µM (active).
For `CCCCOC(=O)c1cc2c(cn1)[nH]c1ccccc12`, the Potency in assay [2] was 7.94 µM (active).
Take `Cc1noc(NS(=O)(=O)c2cccc3c(N(C)C)cccc23)c1C`: in assay [2], the Potency is 0.631 µM (active).
Consider `C#C[C@]1(O)CC[C@H]2[C@H]3CCC4=Cc5oncc5C[C@]4(C)[C@@H]3CC[C@]21C`, for which the result in [1] and in [14] was inactive. In [4], the Potency is 7.94 µM (active).
Turning to `O=C(N/N=C\c1ccccc1O)c1ccccc1O`, the Potency result in assay [2] is “inactive”.
The same measure, in the same setting: the result for `NCCCCCCCCCCNS(=O)(=O)c1cccc2c(Cl)cccc12` reads 0.0501 µM (active); that for `CSc1nc(NC2CCCC2)c([N+](=O)[O-])c(NC2CCCC2)n1`, 2 µM (active).
For the molecule `CCS(=O)(=O)N1CCC[C@H]2CN3CCc4cc(OC)ccc4[C@@H]3C[C@@H]21`, in assay [2], the Potency result was “inactive”.
